{"source": "the supplement of paper PMC11150407", "note": "Structures can show the parent of a compound that is named as a salt. In all, about 2,100 compounds went through this assay and about 180 (8.6%) showed an effect of 50% or more. The full list was thinned out, with strong results kept by preference."}
{"test_system": "MOLM1 and UCSD/AML1 (averaged)", "assay": "cell viability relative to DMSO control (POC); higher = less growth inhibition", "conditions": "1 µM; 72 h", "description": "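Primary viability screen in the 3q26 EVI1-high AML cell lines MOLM1 and UCSD/AML1 (1.5e3 cells/well, 384-well), compounds at 1 uM for 72 h. ATP CellTiter-Glo read-out given as percent of viable cells over DMSO control (POC), averaged over duplicates. DMSO was the negative control and 5 uM etoposide the positive control. This mapping covers the MicroSource Spectrum and Selleck anticancer libraries (drug names).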", "units": {"cell viability": "%"}}
{"smiles": "C=C1C(=O)[C@]23[C@H](CC[C@@H]1[C@@H]2O)[C@]12CO[C@@]3(O)[C@H](O)[C@H]1C(C)(C)CC[C@@H]2O", "cell viability": 94.3}
{"smiles": "CC1(C)CC2C1CCC1(C)OC2(C)CCC1O", "note": "(stereo not drawn)", "cell viability": 91.4}
{"smiles": "CC(C)=CCC/C(C)=C/COc1ccc2ccc(=O)oc2c1", "cell viability": 92.6}
{"smiles": "CC(C)(C)NCC(O)c1ccc(O)c(CO)c1", "note": "(racemic)", "cell viability": 93.2}
{"smiles": "O=C(O)c1cc2cc(Cl)ccc2[nH]1", "cell viability": 98.1}
{"smiles": "O=C1c2c(O)ccc(O)c2C(=O)c2c(NCCNCCO)ccc(NCCNCCO)c21", "note": "[Mitoxantrone Hydrochloride]", "cell viability": 2.15}
{"smiles": "O=C1c2c(O)cccc2Cc2cccc(O)c21", "cell viability": 102}
{"smiles": "O=C1c2cccc(O)c2C(=O)c2c(O)cccc21", "cell viability": 104}
{"smiles": "O=C1c2c(O)ccc(O)c2C(=O)c2c(NCCNCCO)ccc(NCCNCCO)c21", "cell viability": 8.27}
{"smiles": "NCCOB(c1ccccc1)c1ccccc1", "cell viability": 117}
{"smiles": "CC(C)CCC[C@@H](C)[C@H]1CC[C@H]2[C@@H]3CC(=O)[C@H]4C[C@@H](O)CC[C@]4(C)[C@H]3CC[C@]12C", "note": "[5alpha-CHOLESTAN-3beta-OL-6-ONE]", "cell viability": 107}
{"smiles": "Cc1ccc(C(=O)N(CCCN)[C@@H](c2nc3cc(Cl)ccc3c(=O)n2Cc2ccccc2)C(C)C)cc1", "cell viability": 15.3}
{"smiles": "Cc1ccc(C(=O)N(CCCN)[C@@H](c2oc3cc(Cl)ccc3c(=O)c2Cc2ccccc2)C(C)C)cc1", "cell viability": 13.4}
{"smiles": "CC(=O)O[C@@H]1C[C@H]2C(C)(C)C(=O)CC[C@]2(C)[C@H]2CC[C@@]3(C)[C@H](c4ccoc4)OC(=O)[C@H]4O[C@]43[C@@]21C", "cell viability": 100}
{"smiles": "CNC(=O)c1ccc(N2C(=S)N(c3ccc(C#N)c(C(F)(F)F)c3)C(=O)C2(C)C)cc1F", "note": "[MDV3100 (Enzalutamide)]", "cell viability": 102}
{"smiles": "CC(C)CC(NC(=O)[C@H](C)N)C(=O)O", "note": "(mixture of isomers)", "cell viability": 105}
{"smiles": "COc1cc(C)c(C(=O)Oc2cc(C)c(C(=O)O)c(O)c2C)c(OC)c1C", "cell viability": 109}
{"smiles": "CNS(=O)(=O)c1ccc(NC(=O)c2ccccc2C(=O)O)cc1", "cell viability": 110}
{"smiles": "Nc1nc(=O)c2[nH]c(=O)cnc2[nH]1", "cell viability": 112}
{"smiles": "C[C@]12CCC(=O)C=C1C=C[C@@H]1[C@@H]2CC[C@@]2(C)[C@H]1CC[C@@]21CCC(=O)O1", "cell viability": 83.2}
{"smiles": "CN1CCC(CNc2ccc3ncc(-c4cccc(OC(F)(F)F)c4)n3n2)CC1", "note": "[SGI-1776 free base]", "cell viability": 80}
{"smiles": "O=c1c(O)cc([C@H]2Oc3cc(O)cc(O)c3C[C@H]2O)cc2c([C@H]3Oc4cc(O)cc(O)c4C[C@H]3O)cc(O)c(O)c12", "cell viability": 104}
{"smiles": "CN1CCN(CCOc2cc(OC3CCOCC3)c3c(Nc4c(Cl)ccc5c4OCO5)ncnc3c2)CC1", "note": "[Saracatinib (AZD0530)]", "cell viability": 47.7}
